Potency data for 40 molecules are collected here from PubChem BioAssay (Tox21).

Results filed as inconclusive are left out. Where a call stands in place of a potency, no number is given. The source made the active and inactive calls. Calls come from the whole dose curve; as a rule, active = well fitted inhibition curve with a large enough effect in the repeat runs; inconclusive = weak or mixed curves; inactive = no such curve, though single readings can be large or run the other way.
Potency is the fitted concentration of half-maximal effect.

Chain of Cytochrome P450 2C9 (Homo sapiens) (P11712 whole entry, looked up): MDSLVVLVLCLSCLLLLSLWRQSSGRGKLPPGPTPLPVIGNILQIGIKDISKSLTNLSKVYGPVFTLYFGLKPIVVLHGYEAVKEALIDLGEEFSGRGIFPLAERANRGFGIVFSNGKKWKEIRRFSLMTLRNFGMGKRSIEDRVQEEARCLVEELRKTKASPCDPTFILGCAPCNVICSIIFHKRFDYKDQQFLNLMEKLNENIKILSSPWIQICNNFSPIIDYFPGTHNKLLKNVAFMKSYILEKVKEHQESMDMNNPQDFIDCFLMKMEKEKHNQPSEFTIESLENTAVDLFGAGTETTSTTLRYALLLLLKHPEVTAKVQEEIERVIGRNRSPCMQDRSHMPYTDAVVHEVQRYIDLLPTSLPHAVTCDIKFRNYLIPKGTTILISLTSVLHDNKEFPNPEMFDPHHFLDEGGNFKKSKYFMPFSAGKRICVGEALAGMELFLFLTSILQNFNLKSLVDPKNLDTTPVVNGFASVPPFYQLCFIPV

For the test, the target named is Cytochrome P450 2C9 (Homo sapiens) (UniProt P11712). Kind of test: Cytochrome P450 Family 2 Subfamily C Member 9 (CYP2C9) small molecule antagonists: luciferase reporter qHTS assay (AID 1671198). Note: nearly all actives have a fitted effect of over 50% in size. As to conditions: P450-Glo CYP2C9 enzyme assay, luciferin luminescence; series mostly up to 115 µM. An excerpt:
U.S. Tox21 Program National Center for Advancing Translational Sciences [NCATS] U.S. Environmental Protection Agency [EPA] National Institutes of Environmental Health Sciences [NIEHS] National Toxicology Program [NTP] U.S. Food and Drug Administration [FDA] Tox21 Assay Overview: Cytochrome P450 (CYP) enzymes are membrane-bound hemeproteins that play a key role in metabolism of drugs and xenobiotics. Evaluation of the effect of chemicals on CYP isozymes is useful to minimize the adverse drug reactions and toxicities in drug development process. Tox21 chemicals were tested for their effect on CYP enzyme activities by using P450-Glo (TM) screening systems (Promega Corporation, Madison, WI). These systems provide a luminescent method containing proluciferin substrates and are converted to luciferin products by CYP isozymes. The luciferin products formed are detected with a luciferin detection reagent, and the amount of light produced is proportional to CYP activity. P450-Glo (TM) CYP2C9 screening system (Catalog. No. V9790) was used to detect the compounds that interfere in CYP2C9 activity.
Tox21 Assay Protocol Summary: Two ul of enzyme-substrate mix was dispensed into medium binding white/solid 1536-well plates (Greiner Bio-One North America Inc., Monroe, NC) using a BioRaptr Flying Reagent Dispenser (FRD, Beckman Coulter, Brea, CA). […] The assay plates were incubated at room temperature for 10 min. Then 2 ul of NADPH regeneration solution was added to each well of the assay plates using an FRD and incubated at 37C for 1 h. The reaction was stopped by adding 4 ul of detection reagent using an FRD and after 20 min incubation at room temperature the luminescence signal was measured using a ViewLux plate reader (Perkin Elmer, Shelton, CT). Data were expressed as relative luminescence units.
(Reporter assays use an easily measured gene product as a stand-in for the process of interest.)
Consider `CC(C)(C)C(=O)Cl`, for which the Potency entry is “inactive”.
In the case of `C=CC=O` it was “inactive”; in that of `ClC(Cl)(Cl)Cl`, “inactive”; in that of `Cc1ccc2cc(C)ccc2c1`, “inactive”.
In the case of `Cc1ccc(-c2nc3ccc(C)cn3c2CC(=O)N(C)C)cc1` it was “inactive”; in that of `COc1cc(CC(C)N)cc(OC)c1OC` (stereo not given), “inactive”.
In the case of `C(COCC1CO1)OCC1CO1` (stereo not given) it was “inactive”; in that of `CCCOC(=O)Cc1ccc(OCC(=O)N(CC)CC)c(OC)c1`, “inactive”.
Consider `CCN[C@@H](C)Cc1ccccc1`, for which the Potency result is “inactive”.
In the case of `CON(C)C(=O)Nc1ccc(Br)c(Cl)c1` it was 63.3 µM (active); in that of `CC1N=C(N)OC1c1ccccc1` (stereo not given), “inactive”; in that of `CCOP(=O)(CN(CCO)CCO)OCC`, “inactive”.
In the case of `C=C(Cl)CCl` it was “inactive”; in that of `O=C1CCCCC1Cl` (stereo not given), “inactive”.
In the case of `C=CC1(C)OC(=O)N(c2cc(Cl)cc(Cl)c2)C1=O` (stereo not given) it was “inactive”; in that of `C=C1CC[C@@]2(O)[C@H]3Cc4ccc(O)c5c4[C@@]2(CCN3CC2CC2)[C@H]1O5`, “inactive”; in that of `C[C@@H](N)[C@@H](O)c1ccccc1`, “inactive”.
Regarding `O=C(O)C(F)(F)C(F)(F)C(F)(F)C(F)(F)C(F)(F)C(F)(F)F`, the Potency was 6.33 µM (active).
Consider `COC[C@@H](NC(C)=O)C(=O)NCc1ccccc1`, for which the Potency result was “inactive”.
In the case of `CCCCCCCCBr` it was “inactive”.
The figure for `CCCOC(=O)c1cncn1C(C)c1ccccc1` (stereo not given) is 13.8 µM (active).
In the case of `BrCC1CO1` (stereo not given) it was “inactive”.
`CCC1(c2ccccc2)CCC(=O)NC1=O` (stereo not given): the Potency result was “inactive”.
In the case of `COc1ccc2c(C(=O)c3ccc(Cl)cc3)c(C)n(CC(=O)O)c2c1` it was 15.5 µM (active).
For `COc1ccccc1OC`, the Potency entry was “inactive”.
The entry for `CCOC(=O)CCl` is “inactive”; for `O=C(Cl)C(Cl)(Cl)Cl` it is “inactive”.
In the case of `Clc1ccc(C(Cl)(Cl)Cl)cn1` it was “inactive”.
In the case of `CC(Cc1ccccc1)NCCCCl` (stereo not given) it was “inactive”; in that of `NC(=O)OCCCc1ccccc1`, “inactive”.
For `CCCCOC(C)=O`, the Potency entry is “inactive”.
In the case of `Cc1cc(OC(=O)N(C)C)nn1C(=O)N(C)C`, the Potency result was “inactive”.
The figure for `C=C(Cl)CSC(=S)N(CC)CC` is 38.9 µM (active); for `CC#Cc1cc(C)nc(Nc2ccccc2)n1` it is 35.5 µM (active).
In the case of `Cn1c(N)nc2c3cccnc3ccc21` it was “inactive”.
In the case of `Nc1c(Cl)c(F)nc(OCC(=O)O)c1Cl` it was “inactive”.
With `CC(C)(C)c1cc(O)ccc1O`, the Potency was 31.7 µM (active).
For the molecule `c1ccc2c(c1)CCNC2`, the Potency is 32.5 µM (active).
In the case of `CC(Cc1ccccc1)NCCn1cnc2c1c(=O)n(C)c(=O)n2C` (stereo not given) it was “inactive”.
On to `CCCCCCCCSC(=O)Oc1cc(Cl)nnc1-c1ccccc1`, for which the Potency was 35.6 µM (active).
